Casp6 inh – caspase-6 (human) enzyme inhibition. P55212. purified caspase-6, Z-VEID-R110 cleavage fluorescence. inhibition, % at 12.5 µM. 0.53% of 350,000 active;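 active means mean inhibition across replicates at least about 35%, with every replicate also reaching that limit, limit read from the data; inconclusive means only one of the two criteria met; inactive means neither criterion met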
Target sequence (P55212 24-179 limits assumed): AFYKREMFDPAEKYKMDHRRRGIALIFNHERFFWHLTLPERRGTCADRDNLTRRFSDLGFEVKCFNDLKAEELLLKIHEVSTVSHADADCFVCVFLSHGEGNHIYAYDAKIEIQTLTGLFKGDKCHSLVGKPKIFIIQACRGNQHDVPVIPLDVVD
Target sequence (P55212 194-293 limits assumed): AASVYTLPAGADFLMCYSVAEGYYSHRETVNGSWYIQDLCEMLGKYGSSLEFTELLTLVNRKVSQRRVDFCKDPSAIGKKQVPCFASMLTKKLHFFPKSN
NSD2 inh – inhibitors of human histone methyltransferase NSD2; O96028; NSD2 peptide methylation, AlphaScreen, 120 min; inhibition, % at 12.5 µM; 0.54% of 310,000 active; AID 743445; in the data active means inhibition above about 50%
PglD DTNB – blocks C. jejuni PglD acetyltransferase activity. purified PglD enzyme, DTNB colorimetric CoA detection. inhibition, % at 12.5 µM. 0.098% of 360,000 active; in the data active means inhibition above about 16%, passing the limit was not always enough; inconclusive means no clear call, values can overlap the other calls
CFTR F508del cor – correctors of CFTR F508del function in bronchial epithelial cells | 0.36% of 350,000 active | AID 720511 | activity (quench increase), % at 7.58 µM | CFBE cells, YFP halide quenching; stimulated with forskolin plus potentiator P3; % fluorescence drop versus neutral controls;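 active means mean added fluorescence quench of at least 8% versus neutral control, with both replicates also reaching 8%; inconclusive means only one of the mean or replicate conditions met; inactive means mean below 8% and not both replicates reaching 8%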;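 further: cells transiently co-express mutant CFTR-F508del with the halide-sensitive YFP; corrector assay measuring rescue of mutant channel to the surface after 24 h compound exposure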
ALR inh – inhibitors of human sulfhydryl oxidase ALR; purified ALR, DTT oxidation, H2O2 HRP-luminol luminescence; inhibition, % (test concentration not listed); 3.8% of 290,000 active;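 active means mean replicate inhibition above about 79%, with every replicate also reaching it, limit read from the data; inconclusive means only one of the two criteria met; inactive means mean below limit and not every replicate reaching it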
Target sequence (P55789 whole entry, looked up): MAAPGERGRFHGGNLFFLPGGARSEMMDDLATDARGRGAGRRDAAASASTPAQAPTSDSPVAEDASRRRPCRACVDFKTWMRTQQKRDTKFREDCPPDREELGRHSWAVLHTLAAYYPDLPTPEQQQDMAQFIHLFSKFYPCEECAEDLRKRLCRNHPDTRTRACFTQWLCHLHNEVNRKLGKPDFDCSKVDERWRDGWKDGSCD
HIV Env fusion – blocks HIV Env-driven cell-cell fusion | HeLa-JRFL Env/CEM21 cell fusion, luciferase | inhibition, % at 12.3 µM | 1.1% of 360,000 active;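 active means mean replicate inhibition score of at least 50 and every replicate individually at or above 50; inconclusive means only one of the two criteria met; inactive means mean below 50 and not all replicates reaching 50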
Large screens that a line does not name were inactive; [ ] = remark or other dose. The list is not random: actives were taken first. Their share in the collection is about 4.1%.

COc1ccc(NC2CCCN(C(=O)CCN3CCOCC3)C2)cc1 (stereo unspecified)	ALR inh 98.7
COc1ccc(/C=C2\SC(=S)N(C(Cc3ccccc3)C(=O)O)C2=O)cc1 (stereo unspecified)	none (no result: PglD DTNB, ALR inh)
COc1cc(N)ccc1Cc1ccc(N)cc1OC	ALR inh 97 (no result: Casp6 inh, CFTR F508del cor)
COc1ccc(N2CCn3c2nc2c3c(=O)n(CCCc3ccccc3)c(=O)n2C)c(OC)c1	HIV Env fusion 73 (no result: CFTR F508del cor)
COc1cc(/C=N/N2C(C)CCCC2C)cc(OC)c1O (stereo unspecified)	ALR inh 100
CSc1ccc(-c2nc(CSCC(=O)NC3CC3)c(C)o2)cc1	ALR inh 98
CCOC1=C/C(=C/c2c(N)n3nc(CC(=O)N4CCCC4)sc3nc2=O)C=CC1=O	ALR inh 99
O=C(Nc1ccc(F)cc1)N1CC(=O)N2[C@H](CO)[C@@H](c3ccc(C#CC4CC4)cc3)[C@@H]2C1	none (no result: NSD2 inh, PglD DTNB, ALR inh, HIV Env fusion)
O=C(CSc1nc2scc(-c3ccco3)c2c(=O)n1-c1ccccc1)NCC1CCCO1 (stereo unspecified)	ALR inh 95.9 (no result: Casp6 inh, CFTR F508del cor)
COc1ccc(NS(=O)(=O)c2cc(NC(=O)Cc3c(F)cccc3Cl)ccc2OC)cc1	CFTR F508del cor 19
S=c1[nH]c(-c2ccccc2)cn1/N=C/c1ccc(Br)cc1	none (no result: PglD DTNB)
Cc1c(NC(=S)NC(=O)c2cccc3ccccc23)cccc1C(=O)O	none
O=C(Nc1cccc(NC(=O)c2ccc(Br)o2)n1)c1ccc(Br)o1	none (no result: Casp6 inh, CFTR F508del cor)
C[C@@H]1CN([C@@H](C)CO)C(=O)c2cc(NC(=O)Nc3ccc(F)cc3)ccc2O[C@@H]1CN(C)CC1CCCCC1	PglD DTNB 17.1 (no result: NSD2 inh, ALR inh)
CCOn1c(=O)c(-c2cc3ccccc3o2)[n+]([O-])c2ccccc21	ALR inh 93 (no result: NSD2 inh, CFTR F508del cor, HIV Env fusion)
Cc1ccc(S(=O)(=O)N(C)C[C@H]2Oc3ccc(NS(=O)(=O)c4cn(C)cn4)cc3CC(=O)N([C@H](C)CO)C[C@H]2C)cc1	none (no result: Casp6 inh, NSD2 inh, PglD DTNB, ALR inh)
Cc1ccc(N2C(=O)c3ccccc3NC2c2ccccc2O)cc1 (stereo unspecified)	none
O=C(O)C1C2C=CC(C2)C1C(=O)Nc1ccccc1Br (stereo unspecified)	Casp6 inh 47.7
Cc1cc(NC(=O)CCC(=O)N(C2CC2)C2(C(=O)NC3CCCC3)CCC(C)CC2)no1 (stereo unspecified)	HIV Env fusion 100 (no result: Casp6 inh, CFTR F508del cor)
CO[C@@H](CN(C)Cc1cc(F)ccc1F)[C@@H](C)CN([C@H](C)CO)S(=O)(=O)c1ccc(F)cc1	none (no result: NSD2 inh, ALR inh)
O=C(Cc1cccs1)NNC(=S)NC(=O)c1ccccc1	ALR inh 98 (no result: PglD DTNB, CFTR F508del cor)
Cc1oc(-c2ccc(F)cc2)nc1CN1CCCC(C(=O)N2CCOCC2)C1 (stereo unspecified)	none (no result: ALR inh)
O=C(NC(=S)NNS(=O)(=O)c1ccccc1)c1ccccc1[N+](=O)[O-]	Casp6 inh 52 (no result: PglD DTNB, CFTR F508del cor, ALR inh)
CN1c2ccc(-c3ccccc3F)cc2[C@H]2[C@H](CCN2C(=O)c2ccccn2)[C@@H]1CO	none (no result: NSD2 inh, ALR inh, HIV Env fusion)
COc1cccc(CN2[C@H](CO)[C@@H](c3ccccc3)C23CN(Cc2ccccc2OC)C3)c1	none (no result: NSD2 inh, PglD DTNB, ALR inh, HIV Env fusion)
CC(C)CCOP(=O)(c1ccc(N(C)C)cc1)C(Nc1ccccc1)c1ccc(N(C)C)cc1 (stereo unspecified)	none
CCC(c1nnnn1C1CCCC1)N1CCN(c2cccc(OC)c2)CC1 (stereo unspecified)	ALR inh 98.0 (no result: PglD DTNB, CFTR F508del cor)
CCc1n[nH]c(=S)n1/N=C/c1cc(Br)c(O)c(OC)c1	none (no result: PglD DTNB)
C[C@H](CO)N1C[C@H](C)[C@H](CN(C)C(=O)Nc2ccc(F)cc2)Oc2c(NC(=O)c3ccncc3)cccc2C1=O	none (no result: NSD2 inh, ALR inh, HIV Env fusion)
CSc1cccc(NC(=O)c2ccc(NC3=NC4CS(=O)(=O)CC4S3)cc2)c1 (stereo unspecified)	ALR inh 98.6 (no result: NSD2 inh)
CC1(CCC(=O)N2CCCC(Nc3ccc(F)cc3)C2)CC1 (stereo unspecified)	ALR inh 98
COc1ccc(N(C)S(=O)(=O)c2cccc(C(=O)Nc3cccc(C(=O)NC4CC4)c3)c2)cc1	ALR inh 94
C[C@@H]1CN([C@H](C)CO)C(=O)c2cccc(NS(=O)(=O)c3cccs3)c2O[C@@H]1CN(C)Cc1ccc(-c2ccccc2)cc1	none (no result: NSD2 inh, ALR inh, HIV Env fusion)
O=c1c(Cl)cc(Cl)nn1-c1ccccc1	ALR inh 98 (no result: NSD2 inh, PglD DTNB, CFTR F508del cor)
CCN(CCNC(=O)Cn1c(=O)sc2ccccc21)c1ccccc1	ALR inh 98.2 (no result: NSD2 inh)
COc1ccc(S(=O)(=O)Nc2ccc3c(c2)C(=O)N([C@@H](C)CO)C[C@H](C)[C@@H](CN(C)C(=O)NC2CCCCC2)O3)cc1	none (no result: NSD2 inh, ALR inh, HIV Env fusion)
Cc1ccc(CN2CCSc3ccc(C(=O)NCCCN4CCN(C)CC4)cc32)cc1	ALR inh 98
COc1ccc(S(=O)(=O)N(C)C[C@H]2Oc3c(NC(=O)Nc4ccc5c(c4)OCO5)cccc3C(=O)N([C@@H](C)CO)C[C@H]2C)cc1	none (no result: NSD2 inh, ALR inh)
N#C/C(=N\Nc1cccc(C(F)(F)F)c1)C(=O)c1csc(-c2cccnc2)n1	ALR inh 97.0 (no result: PglD DTNB)
CC(NC(=O)Cc1ccccc1)c1ccccc1 (stereo unspecified)	none
COc1ccc(NC(=O)N(C)C[C@@H]2Oc3ccc(NC(=O)CCCCCC(=O)Nc4ccccc4N)cc3CC(=O)N([C@H](C)CO)C[C@@H]2C)cc1	none (no result: NSD2 inh, ALR inh)
Cc1cc(=O)oc2cc(OCCSCCN3CCCCC3)ccc12	ALR inh 99
O=C1CCCC(O)=C1C=Nc1ccc(O)cc1	ALR inh 99.2 (no result: Casp6 inh, CFTR F508del cor, HIV Env fusion)
CS(=O)(=O)Nc1ccccc1C(=O)N1CCN(c2ccccc2)CC1	ALR inh 98 (no result: Casp6 inh, PglD DTNB, CFTR F508del cor)
C[C@]12C(=O)N(c3ccccc3)C(=O)N1[C@@H]1c3ccccc3OC[C@@H]1[C@H]2c1ccccc1	none (no result: NSD2 inh)
CCCCNC(=O)CC1N=C2c3ccccc3N=C(SCC(=O)Nc3cccc(C)c3)N2C1=O (stereo unspecified)	ALR inh 98 (no result: Casp6 inh, CFTR F508del cor)
Cc1ccc(C(=O)N/N=C\C=C\c2ccc(Br)cc2)cn1	none (no result: PglD DTNB)
O=C(O)c1ccc(/C=N/n2cc(-c3ccccc3)[nH]c2=S)cc1	ALR inh 99 (no result: PglD DTNB)
C[C@H](CO)N1C[C@H](C)[C@@H](CN(C)Cc2ccc(C(F)(F)F)cc2)Oc2ccc(NS(=O)(=O)c3ccc(F)cc3)cc2C1=O	none (no result: NSD2 inh, ALR inh)
Cc1ccc(C(c2c(O)nc3n(c2=O)CCS3)c2c(O)nc3n(c2=O)CCS3)cc1	ALR inh 96.6 (no result: PglD DTNB, CFTR F508del cor)
C[C@H](NC(=O)C[C@@H]1C[C@@H]2c3cc(NC(=O)C4CCOCC4)ccc3O[C@@H]2[C@@H](CO)O1)c1ccccc1	none (no result: NSD2 inh, ALR inh)
S=C(Nc1ccccc1)Nc1ccc(OCc2ccc(Cl)cc2Cl)cc1	HIV Env fusion 103 (no result: Casp6 inh, CFTR F508del cor)

High-throughput results (PubChem BioAssay)
